The record followed here is ChEMBL document CHEMBL2218924, “A broad activity screen in support of a chemogenomic map for kinase signalling research and drug discovery” (Biochem J, 2013).

In assay [1] the target is Ribosomal protein S6 kinase alpha-1 (Homo sapiens) (UniProt Q15418). The conditions noted are these: at 1 µM.
For assay [2] the target is unchanged. The conditions noted are these: at 10 µM.
Assay [3] addresses Ribosomal protein S6 kinase alpha-3 (Homo sapiens) (UniProt P51812). The conditions noted are these: at 1 µM.
The target is the same in assay [4]. Conditions: at 10 µM.
The target of assay [5] is Ribosomal protein S6 kinase alpha-6 (Homo sapiens) (UniProt Q9UK32). Conditions: at 1 µM.
Ribosomal protein S6 kinase alpha-6 (Homo sapiens), sequence (Q9UK32 whole entry): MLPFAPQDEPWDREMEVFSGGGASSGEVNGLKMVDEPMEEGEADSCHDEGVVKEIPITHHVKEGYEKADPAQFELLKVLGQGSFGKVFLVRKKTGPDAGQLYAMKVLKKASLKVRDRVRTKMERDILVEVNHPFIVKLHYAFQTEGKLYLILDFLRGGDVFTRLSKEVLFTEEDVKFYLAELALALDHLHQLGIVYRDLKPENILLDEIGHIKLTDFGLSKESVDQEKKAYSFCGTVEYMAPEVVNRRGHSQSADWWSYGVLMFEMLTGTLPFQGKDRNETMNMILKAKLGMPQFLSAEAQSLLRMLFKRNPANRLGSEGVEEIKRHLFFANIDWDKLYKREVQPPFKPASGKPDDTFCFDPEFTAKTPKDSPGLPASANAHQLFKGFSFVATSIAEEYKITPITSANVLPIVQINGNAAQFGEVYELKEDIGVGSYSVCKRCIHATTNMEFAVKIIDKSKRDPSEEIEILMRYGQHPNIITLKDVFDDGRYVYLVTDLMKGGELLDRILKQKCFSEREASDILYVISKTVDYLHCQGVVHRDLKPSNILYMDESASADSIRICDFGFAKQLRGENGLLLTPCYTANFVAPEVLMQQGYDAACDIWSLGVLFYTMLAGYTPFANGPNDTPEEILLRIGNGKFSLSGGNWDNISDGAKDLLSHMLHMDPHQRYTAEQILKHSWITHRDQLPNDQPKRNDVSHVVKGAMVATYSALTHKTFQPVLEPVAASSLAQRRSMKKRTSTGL
The target is the same in assay [6]. The conditions noted are these: at 10 µM.
Assay [7] has as its target Mitogen-activated protein kinase 14 (Homo sapiens) (UniProt Q16539). The conditions noted are these: at 1 µM.
Assay [8] has the same target. The conditions noted are these: at 10 µM.
Assay [9] addresses Mitogen-activated protein kinase 11 (Homo sapiens) (UniProt Q15759). Conditions: at 10 µM.
Assay [10] has as its target T1, Mitogen-activated protein kinase 13 (Homo sapiens) (UniProt O15264).
T1 sequence (whole entry): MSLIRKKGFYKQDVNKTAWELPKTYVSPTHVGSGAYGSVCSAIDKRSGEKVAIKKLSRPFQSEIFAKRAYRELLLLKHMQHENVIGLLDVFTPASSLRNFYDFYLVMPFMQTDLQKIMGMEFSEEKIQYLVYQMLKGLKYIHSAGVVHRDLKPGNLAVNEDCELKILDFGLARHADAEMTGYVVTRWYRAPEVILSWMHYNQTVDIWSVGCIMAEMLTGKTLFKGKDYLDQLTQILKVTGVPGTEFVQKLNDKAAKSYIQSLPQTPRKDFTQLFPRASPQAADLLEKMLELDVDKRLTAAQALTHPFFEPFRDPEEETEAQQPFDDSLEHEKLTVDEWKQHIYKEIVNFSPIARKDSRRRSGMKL
Conditions: at 1 µM.

In assay [11] the target is T1, Mitogen-activated protein kinase 13 (Homo sapiens). The conditions noted are these: at 10 µM.
Assay [12] deals with T2, Serine/threonine-protein kinase Sgk1 (Homo sapiens) (UniProt O00141).
T2 sequence (whole entry): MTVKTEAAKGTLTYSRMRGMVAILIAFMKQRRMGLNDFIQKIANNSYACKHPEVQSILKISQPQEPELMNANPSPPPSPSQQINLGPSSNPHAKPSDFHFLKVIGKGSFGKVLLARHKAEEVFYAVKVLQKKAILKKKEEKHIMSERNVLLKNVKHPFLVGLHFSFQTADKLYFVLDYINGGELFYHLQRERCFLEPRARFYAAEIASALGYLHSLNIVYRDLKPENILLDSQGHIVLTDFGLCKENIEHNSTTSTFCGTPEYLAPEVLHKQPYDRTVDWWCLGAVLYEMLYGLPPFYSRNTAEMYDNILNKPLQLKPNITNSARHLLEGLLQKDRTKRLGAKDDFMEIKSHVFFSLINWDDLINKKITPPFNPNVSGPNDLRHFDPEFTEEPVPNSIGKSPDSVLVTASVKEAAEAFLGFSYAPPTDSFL
The conditions noted are these: at 1 µM.

Assay [13] addresses T2, Serine/threonine-protein kinase Sgk1 (Homo sapiens). Conditions: at 10 µM.
Assay [14] addresses T3, Serine/threonine-protein kinase Sgk2 (Homo sapiens) (UniProt Q9HBY8).
T3 sequence (whole entry): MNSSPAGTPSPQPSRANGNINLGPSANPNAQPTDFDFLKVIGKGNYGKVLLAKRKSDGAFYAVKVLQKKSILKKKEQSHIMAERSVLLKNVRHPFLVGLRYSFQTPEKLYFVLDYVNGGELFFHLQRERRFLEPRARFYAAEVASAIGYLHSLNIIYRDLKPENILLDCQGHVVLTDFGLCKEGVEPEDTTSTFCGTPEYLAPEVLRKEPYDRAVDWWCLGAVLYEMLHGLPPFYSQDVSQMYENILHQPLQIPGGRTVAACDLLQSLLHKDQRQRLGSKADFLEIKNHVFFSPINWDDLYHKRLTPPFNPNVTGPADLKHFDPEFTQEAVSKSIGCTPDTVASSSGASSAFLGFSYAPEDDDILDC
The conditions noted are these: at 10 µM.

Assay [15] addresses T4, Serine/threonine-protein kinase Sgk3 (Homo sapiens) (UniProt Q96BR1).
T4 sequence (whole entry): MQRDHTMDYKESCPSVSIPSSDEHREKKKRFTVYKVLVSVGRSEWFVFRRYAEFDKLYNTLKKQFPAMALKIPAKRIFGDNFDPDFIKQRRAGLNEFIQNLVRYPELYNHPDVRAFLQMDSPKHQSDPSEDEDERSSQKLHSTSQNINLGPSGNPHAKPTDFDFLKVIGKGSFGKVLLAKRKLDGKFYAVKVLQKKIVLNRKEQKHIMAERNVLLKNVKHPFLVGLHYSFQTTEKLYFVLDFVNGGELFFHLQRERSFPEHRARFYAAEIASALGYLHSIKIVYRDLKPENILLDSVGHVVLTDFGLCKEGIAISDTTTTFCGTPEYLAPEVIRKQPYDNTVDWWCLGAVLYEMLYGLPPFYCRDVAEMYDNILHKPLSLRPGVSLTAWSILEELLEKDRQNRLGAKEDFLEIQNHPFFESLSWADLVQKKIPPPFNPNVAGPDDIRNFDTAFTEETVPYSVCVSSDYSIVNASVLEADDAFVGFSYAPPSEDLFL
The conditions noted are these: at 10 µM.

The target in assay [16] is Serine/threonine-protein kinase SIK1 (Homo sapiens) (UniProt P57059). The conditions noted are these: at 1 µM.
Serine/threonine-protein kinase SIK1 (Homo sapiens), sequence (P57059 whole entry): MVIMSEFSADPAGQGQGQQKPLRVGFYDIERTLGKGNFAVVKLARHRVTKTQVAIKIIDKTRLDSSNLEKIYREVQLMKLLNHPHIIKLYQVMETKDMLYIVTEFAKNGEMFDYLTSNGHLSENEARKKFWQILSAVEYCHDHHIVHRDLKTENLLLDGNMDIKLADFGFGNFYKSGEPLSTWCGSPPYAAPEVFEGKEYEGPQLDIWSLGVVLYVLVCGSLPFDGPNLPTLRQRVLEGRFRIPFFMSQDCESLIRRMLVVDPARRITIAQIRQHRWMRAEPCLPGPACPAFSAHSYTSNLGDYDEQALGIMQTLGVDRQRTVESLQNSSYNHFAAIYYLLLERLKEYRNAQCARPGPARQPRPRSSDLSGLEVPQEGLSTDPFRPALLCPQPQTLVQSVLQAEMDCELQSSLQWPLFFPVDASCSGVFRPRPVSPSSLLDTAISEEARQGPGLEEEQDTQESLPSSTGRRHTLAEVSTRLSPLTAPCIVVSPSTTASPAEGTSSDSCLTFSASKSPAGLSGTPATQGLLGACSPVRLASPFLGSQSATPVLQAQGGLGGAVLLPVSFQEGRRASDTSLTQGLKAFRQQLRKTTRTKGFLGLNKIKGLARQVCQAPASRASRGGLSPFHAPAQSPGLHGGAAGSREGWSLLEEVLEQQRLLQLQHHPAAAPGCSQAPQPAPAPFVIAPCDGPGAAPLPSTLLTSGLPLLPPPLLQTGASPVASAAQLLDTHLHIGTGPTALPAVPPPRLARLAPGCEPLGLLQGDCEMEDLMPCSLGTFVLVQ
For assay [17], the target named is Ribosomal protein S6 kinase alpha-2 (Homo sapiens) (UniProt Q15349). Conditions: at 10 µM.
Ribosomal protein S6 kinase alpha-2 (Homo sapiens), sequence (Q15349 whole entry): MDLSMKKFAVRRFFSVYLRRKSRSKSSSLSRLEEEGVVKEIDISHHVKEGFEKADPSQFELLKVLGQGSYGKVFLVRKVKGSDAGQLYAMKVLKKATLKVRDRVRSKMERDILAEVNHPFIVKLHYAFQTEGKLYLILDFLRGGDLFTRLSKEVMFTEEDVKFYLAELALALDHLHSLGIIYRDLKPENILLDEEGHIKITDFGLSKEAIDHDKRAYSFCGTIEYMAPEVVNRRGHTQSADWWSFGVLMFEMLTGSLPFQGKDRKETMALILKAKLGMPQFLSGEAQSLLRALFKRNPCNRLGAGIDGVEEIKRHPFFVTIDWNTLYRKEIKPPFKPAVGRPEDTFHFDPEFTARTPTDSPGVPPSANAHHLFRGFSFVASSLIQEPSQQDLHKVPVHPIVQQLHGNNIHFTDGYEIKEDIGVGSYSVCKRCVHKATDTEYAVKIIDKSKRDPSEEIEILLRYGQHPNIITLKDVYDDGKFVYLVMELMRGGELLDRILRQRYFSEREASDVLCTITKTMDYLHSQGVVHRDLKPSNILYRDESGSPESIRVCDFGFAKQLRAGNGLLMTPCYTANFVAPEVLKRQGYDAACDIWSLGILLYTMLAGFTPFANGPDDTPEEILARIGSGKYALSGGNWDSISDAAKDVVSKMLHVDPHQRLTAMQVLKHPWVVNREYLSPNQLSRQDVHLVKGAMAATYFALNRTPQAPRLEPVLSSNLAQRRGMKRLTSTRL
The target in assay [18] is Mitogen-activated protein kinase 11 (Homo sapiens) (UniProt Q15759). The conditions noted are these: at 1 µM.
Mitogen-activated protein kinase 11 (Homo sapiens), sequence (Q15759 whole entry): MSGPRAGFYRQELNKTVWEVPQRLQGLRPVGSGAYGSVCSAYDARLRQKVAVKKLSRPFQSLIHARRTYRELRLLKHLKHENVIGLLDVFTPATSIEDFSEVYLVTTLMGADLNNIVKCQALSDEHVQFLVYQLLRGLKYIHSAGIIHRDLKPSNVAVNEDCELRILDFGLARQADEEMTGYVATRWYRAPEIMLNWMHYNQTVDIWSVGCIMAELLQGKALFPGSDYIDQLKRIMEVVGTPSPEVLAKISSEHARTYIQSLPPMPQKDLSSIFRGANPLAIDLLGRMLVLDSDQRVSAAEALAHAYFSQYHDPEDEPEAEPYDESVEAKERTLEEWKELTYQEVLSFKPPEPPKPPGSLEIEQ
Assay [19] has as its target Ribosomal protein S6 kinase alpha-2 (Homo sapiens) (UniProt Q15349). The conditions noted are these: at 1 µM.
The target of assay [20] is T3, Serine/threonine-protein kinase Sgk2 (Homo sapiens). The conditions noted are these: at 1 µM.

Ribosomal protein S6 kinase alpha-3 (Homo sapiens), sequence (P51812 whole entry): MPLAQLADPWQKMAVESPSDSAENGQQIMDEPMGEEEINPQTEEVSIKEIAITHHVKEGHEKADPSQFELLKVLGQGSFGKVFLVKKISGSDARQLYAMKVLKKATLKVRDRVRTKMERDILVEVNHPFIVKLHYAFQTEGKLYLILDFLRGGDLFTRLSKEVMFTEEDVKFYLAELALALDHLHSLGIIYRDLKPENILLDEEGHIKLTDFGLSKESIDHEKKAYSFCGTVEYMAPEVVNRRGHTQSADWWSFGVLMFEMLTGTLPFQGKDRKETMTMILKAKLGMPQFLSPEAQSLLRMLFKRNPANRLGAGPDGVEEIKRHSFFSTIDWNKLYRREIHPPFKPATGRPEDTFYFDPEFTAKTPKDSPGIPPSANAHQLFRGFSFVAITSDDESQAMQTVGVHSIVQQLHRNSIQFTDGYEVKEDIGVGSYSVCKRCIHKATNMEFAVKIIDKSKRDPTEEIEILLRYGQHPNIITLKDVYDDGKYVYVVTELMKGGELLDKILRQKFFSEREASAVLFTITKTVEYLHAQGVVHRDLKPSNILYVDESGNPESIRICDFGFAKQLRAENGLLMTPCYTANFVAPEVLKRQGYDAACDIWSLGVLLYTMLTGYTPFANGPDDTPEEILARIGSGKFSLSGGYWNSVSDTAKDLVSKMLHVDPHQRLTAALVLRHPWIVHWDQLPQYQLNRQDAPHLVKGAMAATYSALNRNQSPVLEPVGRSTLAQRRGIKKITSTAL
Ribosomal protein S6 kinase alpha-1 (Homo sapiens), sequence (Q15418 whole entry): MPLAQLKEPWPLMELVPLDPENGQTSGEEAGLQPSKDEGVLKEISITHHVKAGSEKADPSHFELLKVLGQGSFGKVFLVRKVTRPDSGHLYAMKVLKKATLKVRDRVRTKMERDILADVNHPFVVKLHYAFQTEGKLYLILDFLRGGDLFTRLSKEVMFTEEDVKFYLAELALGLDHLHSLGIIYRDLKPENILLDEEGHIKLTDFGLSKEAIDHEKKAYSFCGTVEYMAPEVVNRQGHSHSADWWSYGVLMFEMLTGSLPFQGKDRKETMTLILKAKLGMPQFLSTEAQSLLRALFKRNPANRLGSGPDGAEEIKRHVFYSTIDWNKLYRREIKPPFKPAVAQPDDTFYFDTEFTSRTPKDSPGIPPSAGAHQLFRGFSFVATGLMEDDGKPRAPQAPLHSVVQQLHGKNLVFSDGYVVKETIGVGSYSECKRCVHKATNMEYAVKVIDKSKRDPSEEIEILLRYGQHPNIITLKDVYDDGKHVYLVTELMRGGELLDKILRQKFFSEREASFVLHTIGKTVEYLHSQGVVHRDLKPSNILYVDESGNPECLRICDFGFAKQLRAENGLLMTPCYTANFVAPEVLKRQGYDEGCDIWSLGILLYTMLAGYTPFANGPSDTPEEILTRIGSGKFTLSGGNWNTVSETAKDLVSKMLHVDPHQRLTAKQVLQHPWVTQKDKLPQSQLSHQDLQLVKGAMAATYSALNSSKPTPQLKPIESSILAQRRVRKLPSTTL
Mitogen-activated protein kinase 14 (Homo sapiens), sequence (Q16539 whole entry): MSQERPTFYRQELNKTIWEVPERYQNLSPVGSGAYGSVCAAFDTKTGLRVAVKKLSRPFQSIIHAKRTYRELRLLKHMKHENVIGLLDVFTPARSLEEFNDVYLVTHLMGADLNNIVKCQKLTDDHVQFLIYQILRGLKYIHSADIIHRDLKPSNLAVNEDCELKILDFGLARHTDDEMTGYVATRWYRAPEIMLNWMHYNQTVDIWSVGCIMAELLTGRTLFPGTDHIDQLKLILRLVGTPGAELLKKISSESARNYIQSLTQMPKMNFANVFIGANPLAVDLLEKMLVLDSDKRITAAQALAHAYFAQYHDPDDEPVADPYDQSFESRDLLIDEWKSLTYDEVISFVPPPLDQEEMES

In the case of `O=C1C(Cl)=C(N2C(=O)CCC2=O)C(=O)c2ccccc21`, the residual activity in assay [1] turned out to be 120%; in assay [2], 131%; in [3], 73%; in assay [4] it was 75%; in assay [5] it was 92%; in assay [6], 99%. The residual activity in [7] is 86%; in assay [8], 92%; in [9], 92%; in assay [10], 95%; in [11], 92%; in assay [12] it was 90%. For the same compound, the residual activity in assay [13] was 100%; in [14] it was 97%; in assay [15], 82%; in assay [16], 122%.

As to `O=c1cc(N2CCNCC2)oc2c(-c3ccccc3)cccc12`, the residual activity amounted to 124% in [1]; 96% in assay [2]; 51% in [3]; 36% in assay [4]; 104% in [17]; 89% in [6]. The residual activity is 101% in assay [7]; 98% in [8]; 95% in assay [18]; 105% in [9]; 83% in assay [11]; 80% in [12]. Further, the residual activity turned out to be 98% in assay [13], 79% in [14], 90% in assay [15] and 82% in assay [16].

In the case of `c1ccc(-c2cnc(Nc3ccc(OCCN4CCCC4)cc3)s2)cc1`, the residual activity came out at 121% in assay [1]; 66% in assay [2]; 56% in assay [3]; 36% in assay [4]; 72% in assay [5]; 58% in assay [6]. The results for the residual activity in assay [10], in assay [11] and in assay [16] were 103%, 103% and 53%, respectively.

Regarding `O=C1NC(=O)C(c2cn(CCCO)c3ncccc23)=C1c1cnccn1`, the residual activity in [1] came out at 98%; in assay [2], 99%; in assay [3], 41%; in [4], 45%; in [19], 63%; in assay [17], 55%. For the same compound, the residual activity in [5] was found to be 83%; in assay [6] it was 65%; in assay [7], 82%; in [8], 92%; in [10], 99%; in assay [11] it was 94%. The figures for the residual activity in assay [14] and in assay [16] were 92% and 129%, respectively.

Regarding `Cn1c2ccccc2c2c3c(c4c5ccccc5n(CCC#N)c4c21)CNC3=O`, the residual activity was 7% in [1]; 4% in assay [2]; 1% in assay [3]; 1% in assay [4]; 0% in assay [19]; -1% in [17]. Besides, the residual activity in assay [5] stood at 4%; in assay [6] it was 4%; in [9], 100%; in assay [10], 99%; in assay [12], 82%; in assay [13] it was 40%. In addition, the results for the residual activity in assay [20], in assay [14] and in assay [16] were 76%, 47% and 9%, respectively.

Regarding `O=C1NC(=O)c2c1c1c3ccccc3[nH]c1n1cncc21`, the residual activity turned out to be 58% in assay [1]; 43% in [2]; 57% in [3]; 24% in [4]; 33% in [19]; 15% in assay [17]. The residual activity was 37% in assay [5]; 36% in assay [6]; 93% in assay [7]; 87% in [8]; 90% in [18]; 87% in assay [9]. For the same compound, the residual activity in assay [10] turned out to be 93%; in assay [11] it was 88%; in assay [12] it was 66%; in assay [13], 47%; in assay [20] it was 52%; in assay [14] it was 38%. Besides, the results for the residual activity in assay [15] and in assay [16] were 67% and 83%, respectively.

Regarding `Cc1cc(C)c(/C=C2\C(=O)Nc3ccccc32)[nH]1`, the residual activity came out at 51% in assay [1]; 11% in assay [2]; 26% in assay [3]; 5% in [4]; 27% in assay [19]; 4% in assay [17]. For the same compound, the residual activity in assay [5] came out at 38%; in [6] it was 17%; in [7], 79%; in [8], 98%; in assay [10] it was 124%; in [20] it was 80%. For the same compound, the residual activity in assay [14] amounted to 67%.

As to `Nc1ncnc2[nH]nc(Nc3ccc(F)cc3)c12`, the residual activity turned out to be 106% in assay [1]; 64% in [2]; 42% in assay [3]; 24% in assay [4]; 59% in assay [19]; 17% in assay [17]. The residual activity in assay [5] was 48%; in assay [6] it was 30%; in [7], 78%; in assay [8], 47%; in [18], 103%; in [10], 103%. The residual activity in assay [11] was determined as 94%; in assay [12], 94%; in [13], 74%; in assay [20] it was 113%; in assay [14] it was 43%; in assay [15], 80%. Moreover, the residual activity in [16] worked out at 48%.
